Source: PubChem BioAssay
JMJD2A Tudor – JMJD2A Tudor domain (human) inhibition. O75164. AlphaScreen JMJD2A-Tudor / H3K4me3 peptide binding. Potency, µM (doses to about 114 µM), for inactives: at the top dose activity change, negative = inhibition, usual class: inhibitors. actives 4.4% (n = 390,000). AID 504339; further: potency means the concentration at half of the fitted maximal effect; on the % scale 0 is the no-effect control and ±100 the full control effect; nearly all actives have a fitted effect of over 50% in size
BAZ2B inh – inhibitors of human BAZ2B bromodomain; Q9UIF8; AlphaScreen BAZ2B-H3K14Ac peptide displacement; Potency, µM (series often up to 114 µM), inactives show at the top dose activity change, negative = inhibition, usual class: inhibitors; actives 4.4% (n = 360,000); AID 504333; further: potency means the concentration at half of the fitted maximal effect; on the % scale 0 is the no-effect control and ±100 the full control effect; nearly all actives have a fitted effect of over 60% in size
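Compounds, titrated to a top concentration of 110 uM, were incubated 30 min at room temperature with preformed BAZ2B/acetyl-K14 H3 peptide complex (50 nM each). Proximity signal was measured by AlphaScreen after 20 min with beads.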
Six1-Eya2 blk – inhibitors of human Six1/Eya2 interaction; activity change, % (concentration not given with the values); actives 0.56% (n = 360,000); AID 651725; Q15475+O00167; AlphaScreen GST-Six1/His-Eya2 binding, biochemical; active compounds read low; in the data active means activity change below about -65%; inconclusive means mostly about -30% to -63%; further: on the % scale 0 is the no-effect control and ±100 the full control effect
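Six1/Eya2 binding was read as AlphaScreen signal after compounds were pinned into GST-Six1 plus His-tagged Eya2 (5X stock 250/500 nM) in pH 8.0 Tris/NaCl/TCEP buffer, beads added, then incubated 1 h, 37 C, dark.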
CtBP-E1A inh – inhibitors of CtBP/E1A interaction; AlphaScreen GST-E1A/His-CtBP binding, 1536-well; active compounds read low; activity change, % (concentration not given with the values); actives 0.49% (n = 340,000); in the data active means activity change below about -65%; inconclusive means mostly about -30% to -63%; further: on the % scale 0 is the no-effect control and ±100 the full control effect
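In 5 uL wells, 23 nL compound meets equimolar GST-E1A and His-CtBP (5X stock 125 nM each) for 2 h, 37 °C. Beads (5X, 50 ug/mL) then 1 h, 37 °C, dark.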
HP1b chromo inh – blocks HP1-beta chromodomain binding to methylated histone tails; P83916; AID 540317; Potency, µM (top dose mostly 114 µM), for the others: at the highest dose activity change, negative = inhibition, hits mostly inhibitors; AlphaScreen HP1-beta / biotin-H3K9me3 peptide binding; actives 0.56% (n = 390,000); further: potency means the concentration at half of the fitted maximal effect; nearly all actives have a fitted effect of over 70% in size
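AlphaScreen: HP1-beta (50 nM) preformed 30 min with biotin-H3(1-18)K9me3 peptide (50 nM) in PBS pH 7.4, 0.01% Tween-20. Compound added for 30 min at RT, then streptavidin donor/nickel chelate acceptor beads (10 ug/mL) for 30 min.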
G9a block – inhibitors of human histone lysine methyltransferase G9a; Q96KQ7; G9a H3K9 monomethylation, AlphaScreen, 2 h; Potency, µM (series often up to 102 µM), for the others: at the top dose activity, negative = inhibition, usual class: inhibitors; actives 8.8% (n = 350,000); AID 504332; further: potency means the concentration at half of the fitted maximal effect; on the % scale 0 is the no-effect control and ±100 the full control effect; nearly all actives have a fitted effect of over 75% in size
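Compounds were preincubated with 20 nM G9a for 15 min, after which biotinylated H3K9 peptide (500 nM) and SAM (20 uM) started a 2 h room-temperature reaction. Monomethylated product was quantified by antibody-based AlphaScreen chemiluminescence.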
The depositor's hits bear a star; u = inconclusive; x = no result given; [ ] = another dose, or the depositor's remark. In the library only some 10% were active in any assay of this set; here they are far more common. Unless noted, the call rests on the fitted dose curve; in most records, active means well fitted inhibition curve with a large enough effect; inconclusive means small, poorly fitted or top-dose-only effect; inactive means no such curve, though single readings can be large or run the other way.

SMILES	JMJD2A Tudor	BAZ2B inh	Six1-Eya2 blk	CtBP-E1A inh	HP1b chromo inh	G9a block
CCOc1ccc2c(c1)[nH]c(=S)n2C	56.2µM*	-14.6%	4.4	1.3	-33.7%	7.94µM*
CCc1c(-c2n[nH]c(=S)n2Cc2ccccc2)csc1C	u	-35.5%	-0.6	-3.0	3.8%	2µM*
COc1ccccc1Nc1ccncc1[N+](=O)[O-]	-24.4%	-14.1%	-20.9	x	5.3%	-6.7%
CCSc1nc2c(c(-c3ccc(C)o3)c1C#N)CCCC2	84.3%	10.2%	31.1	30.8	57.8%	u
COC(=O)[C@H]1C[C@H](O)CN1S(=O)(=O)c1ccc(Br)cc1F	-11.5%	x	5.3	4.4	82.7%	x
CCOC(=O)C1CCN(CC(=O)Nc2cc(S(=O)(=O)N3CCCCC3)ccc2Cl)CC1	-12.3%	-6.2%	2.0	-13.1	19.8%	0.9%
COCC(=O)N1CCC2(CCCN(Cc3ccc(C#N)cc3)C2)CC1	x	x	x	x	x	0.8%[12.7 µM]
CC1OC23CCCCC2C(C#N)(C(=N)O3)C1(C#N)C#N (stereo not given)	10.8%	-1.5%	5.9	0.0	37.2%	12.2%[59 µM]
CCCC(=O)n1nc(-c2ccccc2)nc1SC	26.8%	58.4%	-7.1	x	120.2%	1.12µM*
Fc1ccc(-c2ncc3ccccn23)cc1	-12.0%	-13.3%	-7.0	-7.2	29.9%	-20.7%[0.501 µM]
CCc1ccccc1NS(=O)(=O)c1cc(Br)cc2c1N(C(=O)C1CC1)CC2	-10.9%	2.2%	x	x	28.3%	-2.1%[59 µM]
COc1ccc(NC(=S)N2CCC3CC2c2cc(-c4ccc5c(c4)OCO5)ccc23)c(OC)c1 (stereo not given)	x	x	-25.3	u	x	x
N#Cc1ccc(C(=O)Nc2ccc(Cl)c(-c3nc4cc(Cl)ccc4o3)c2)c(F)c1	-16.0%	u	x	x	3.3%	3.1%[59 µM]
Nc1ccc(NC(=O)c2ccccc2)c2c1C(=O)c1ccccc1C2=O	u	-28.9%	-5.0	-5.5	1.9%	u
CCN(CC)CCNC(Cc1ccccc1)c1cccc(OC)c1 (stereo not given)	-18.8%	x	7.1	12.0	1.4%	x
Cn1cccc1Cc1nnc(SCC(=O)Nc2ccccc2)n1-c1ccc(F)cc1	u	u	-4.4	10.8	35.7%	44.7µM*
CCOC(=O)c1[nH]c(C)c(C)c1C	79.4µM*	u	-6.1	-0.3	-33.2%	31.6%[12.7 µM]
CCC(C)(C)c1nnc(NC(=O)C2CCN(C(=O)c3ccco3)CC2)s1	35.5µM*	u	2.8	-0.8	u	1.78µM*
O=C(CCCn1c(=O)c2ccccc2n(CC(=O)Nc2cccc(Cl)c2)c1=O)NCc1ccc2c(c1)OCO2	-10.6%	-1.4%	x	x	33.9%	6.5%[59 µM]
CC1(c2ccccc2)NC(=O)N(Cc2ccc([N+](=O)[O-])cc2)C1=O (stereo not given)	-10.6%	-30.7%	-13.2	8.0	21.5%	22.2%[59 µM]
CCN(CC(=O)Nc1ccc(OC)cc1)C(=O)Cc1cccs1	u	50.1µM*	-6.4	-1.6	-22.0%	6.4%[0.501 µM]
O=c1c2cc(NC(=S)NCc3ccccn3)ccc2nc2n1CCCCC2	-34.5%	u	-6.0	-15.8	20.1%	39.8µM*
O=c1c(OC2OC(CO)C(O)C(O)C2OC2OC(CO)C(O)C(O)C2OC2OC(CO)C(O)C(O)C2O)c(-c2ccc(O)c(O)c2)oc2cc(O)cc(O)c12 (stereo not given)	31.6µM*	u	-5.3	-1.1	-8.9%	u
Cc1ccc(Cn2c(=O)c3cccnc3n(Cc3ccc(C)cc3)c2=O)cc1	-6.9%	7.2%	x	x	16.0%	8.6%[59 µM]
Cc1ccc(NC(=S)N/N=C/c2cccn2Cc2ccccc2F)cc1	u	28.2µM*	-14.8	-12.6	25.6%	u
SMILES	JMJD2A Tudor	BAZ2B inh	Six1-Eya2 blk	CtBP-E1A inh	HP1b chromo inh	G9a block
N#C/C(=C\c1cccnc1)C(=O)Nc1ccccc1	0.0%	11.5%	-3.8	3.5	20.5%	-13.7%
Cc1ccc(C(=O)Nc2nc(-c3ccco3)c(-c3ccco3)s2)o1	u	20µM*	-29.4	-11.3	50.1µM*	14.1µM*
Cc1c(Cl)cnn1CC(=O)NC1C(=O)N2C(C(=O)O)=C(CSc3nnnn3C)CSC12 (stereo not given)	-15.9%	56.2µM*	-11.6	8.1	36.6%	u
Cc1ccc(-n2c(=O)c3cc4c(=O)n(-c5ccc(C)c(C)c5)c(=O)c4c(C(=O)c4ccc(C(=O)O)cc4)c3c2=O)cc1C	12.6µM*	10µM*	-25.4	-3.6	u	x
COc1ccc2[nH]c3c(c2c1)CCN1C(=O)C(CC(=O)NCc2ccc(OC)c(OC)c2)C[C@H](C(=O)N2CCOCC2)[C@@]31CCC1CCCC1 (stereo not given in full)	50.1µM*	x	-7.2	-4.7	5.2%	x
CC1CC(C)CN(CCOc2ccccc2-c2ccccc2)C1 (stereo not given)	12.6µM*	-36.2%	-3.0	0.5	-26.8%	u
COc1ccc(S(=O)(=O)N2CCOCC2)cc1NC(=O)CSc1n[nH]c(C(C)C)n1	-7.6%	-7.2%	-1.1	-24.8	10.6%	28.2µM*
Cc1cc(C(=O)COC(=O)Cc2n[nH]c(=O)c3ccccc23)c(C)n1-c1ccc2c(c1)OCCO2	-30.9%	-10.9%	u	u	3.7%	50.1µM*
COc1ccc(N2CCN(C(=O)c3ccccc3)CC2)c([N+](=O)[O-])c1	-27.5%	-33.3%	-3.4	-8.1	-13.6%	u
Cc1cc(C)c(S(=O)(=O)/N=C2/C=C(SCC(=O)O)C(=O)c3ccccc32)cc1C	25.1µM*	35.5µM*	-22.0	-21.9	35.5µM*	5.62µM*
COc1ccc2c3n([n+]([O-])c2c1)CCN=C3c1ccc(Cl)cc1	u	-27.8%	4.5	11.2	18.6%	5.5%[2.33 µM]
C=CCn1c(Cc2ccc(OC)cc2)nnc1SCc1nc2ccccc2c(=O)[nH]1	0.6%	5.3%	-0.8	-1.6	20.4%	-7.5%[59 µM]
Nc1cc(Nc2ccccc2)c2nonc2c1[N+](=O)[O-]	4.0%	-37.2%	u	-25.6	25.0%	-6.9%
Cc1cc(C)c(S(=O)(=O)N2CCN(C(=O)c3ccc(-n4nc(C)c(Cl)c4C)cc3)CC2)c(C)c1	-26.8%	x	-3.4	-8.7	17.7%	x
CCOC(=O)c1[nH]c(C)c(C(=O)OC)c1C	-22.8%	-12.5%	-2.5	3.3	-5.0%	-0.4%
CCN1CCN(C(c2cccs2)C(C)NS(=O)(=O)c2ccccc2)CC1 (stereo not given)	-16.2%	x	5.9	-3.1	21.4%	-33.9%
O=C(NCCNC1CCC(c2ccccc2)CC1)c1ccc(F)cc1 (stereo not given)	5.62µM*	25.1µM*	6.3	-2.1	u	u
COc1ccc(CCNC(=O)c2c(C)nn(-c3ccc(F)cc3)c2-n2cccc2)c(OC)c1OC	-9.7%	-24.5%	x	x	14.4%	-26.8%[59 µM]
